# ELG1 genotoxic: qHTS screen for small molecules that induce genotoxicity in human embryonic kidney (HEK293T) cells expressing luciferase-tagged ELG1. HEK293T ELG1-luciferase reporter, luminescence, 16 h. Potency, µM (series often up to 46 µM), for the others: at the top dose activity change, positive = activation, most hits filed as activators. 330,000 compounds, 1.3% hits. AID 504466, 2011; further: % of control where 0% means no effect; nearly all actives have a fitted effect of over 60% in size
#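 Reporter readout depends on ELG1 protein level, which increases with genetic stress. After 16 hr compound exposure at 37 °C, luciferase activity was quantified using ONE-Glo.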
# FLuc modulator: qHTS profiling assay for firefly luciferase inhibitor/activator using purifed enzyme and Km concentrations of substrates (counterscreen for miR-21 project) | 360,000 compounds, 6.9% hits | Luciferin 4-monooxygenase (Photinus pyralis), P08659 | Potency, µM (highest dose often 57.5 µM), inactives show top-dose activity change, negative = inhibition, most hits filed as inhibitors | purified FLuc, Km substrates, luminescence inhibition;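 further: plate controls were vehicle for no effect and reference inhibitor for full effect; nearly all actives have a fitted effect of over 55% in size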
# Target sequence (P08659 whole entry, looked up): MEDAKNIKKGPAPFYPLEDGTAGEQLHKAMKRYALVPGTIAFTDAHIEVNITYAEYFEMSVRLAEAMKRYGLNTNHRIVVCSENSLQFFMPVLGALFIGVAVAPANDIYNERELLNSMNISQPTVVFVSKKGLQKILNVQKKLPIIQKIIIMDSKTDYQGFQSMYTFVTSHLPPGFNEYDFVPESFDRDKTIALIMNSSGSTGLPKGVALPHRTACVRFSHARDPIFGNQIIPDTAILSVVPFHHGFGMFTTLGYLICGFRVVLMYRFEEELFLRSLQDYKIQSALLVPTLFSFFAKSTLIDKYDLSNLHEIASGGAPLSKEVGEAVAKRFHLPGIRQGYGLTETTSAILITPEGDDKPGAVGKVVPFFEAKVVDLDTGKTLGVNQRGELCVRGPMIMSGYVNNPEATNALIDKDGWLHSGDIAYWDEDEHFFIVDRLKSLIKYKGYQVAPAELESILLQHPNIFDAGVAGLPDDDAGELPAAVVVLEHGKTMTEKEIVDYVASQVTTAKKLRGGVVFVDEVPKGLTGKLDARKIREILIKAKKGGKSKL
#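 Purified P. pyralis luciferase, 10 nM final, with Km-level 10 uM D-luciferin and 10 uM ATP in 50 mM Tris acetate pH 7.5, 10 mM Mg acetate, 0.01% Tween-20, 0.05% BSA; 6-point qHTS titration about 60 µM downward; luminescence read.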
# SMN2 splice enh: qHTS Assay for Enhancers of SMN2 Splice Variant Expression; HEK293 SMN2-luciferase splicing reporter, luminescence, 30-36 h; 210,000 compounds, 2.8% hits; AID 1458, 2008; Potency, µM (top dose mostly 46.1 µM), for the others: at the top dose activity change, positive = activation, most hits filed as activators; further: % of control where 0% means no effect; nearly all actives have a fitted effect of over 55% in size
#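 HEK293 cells carry an SMN2 […]–luciferase reporter in which exon 7 inclusion puts luciferase in frame. Cells were plated 10-12 h before compound addition, then incubated 30-36 h at 37C. ONE-Glo luminescence was read; sodium butyrate at 4.5 mM final served as control.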
# Rab9 prom act: qHTS Assay for Rab9 Promoter Activators; Huh7 Rab9 promoter-luciferase reporter, luminescence, 24 h; Potency, µM (top dose mostly 9.22 µM), without a hit: top-dose activation, negative = inhibition, most hits filed as activators; 320,000 compounds, 2.8% hits; further: % of control where 0% means no effect; nearly all actives have a fitted effect of over 60% in size
#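 Cell-based reporter: Huh7 stable for Rab9 promoter-driven luciferase, plated in reduced-serum medium with 10% FBS at 1500 cells/well, compound-treated 24 h at 37 °C, luminescence read after 10 min reagent.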
# NPC1 promoter act: qHTS Assay for NPC1 Promoter Activators; 320,000 compounds, 2.4% hits; Potency, µM (titrated, usually from 9.22 µM), for inactives: at the top dose activation, usual class: activators; Huh7 NPC1 promoter luciferase reporter, 24 h; AID 485313, 2010; further: % of control where 0% means no effect; nearly all actives have a fitted effect of over 60% in size
#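 Huh7 reporter cells (NPC1 promoter driving luciferase) are dosed with compound for 24 h at 37 °C, 5% CO2; luciferase detection reagent is then added and luminescence measured after 10 min at ambient temperature.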
# KinaseGlo FLuc: Counterscreen for Luciferase (Kinase-Glo TM) Inhibition; Luciferin 4-monooxygenase (Photuris pensylvanica), Q27757; 200,000 compounds, 0.28% hits; Kinase-Glo luciferase, ATP luminescence, 8 min; Potency, µM (series often up to 38.3 µM), for inactives: top-dose activity change, negative = inhibition, hits mostly inhibitors; AID 1379, 2008; further: on the % scale 0 is the no-effect control and ±100 the full control effect; nearly all actives have a fitted effect of over 60% in size
#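 Recombinant Kinase-Glo luciferase, 10 uM ATP (linear range), luciferin; imidazole pH 7.2 / KCl / MgCl2 / Tween / BSA buffer; 8 min RT; luminescence.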
# * marks the source's active call; other numbers are inactive results; ? = inconclusive; · = no result shown; [ ] = another dose, or the depositor's remark. Hits are enriched below; roughly 7.5% of the tested compounds scored in any of these assays. The call rests on the fitted dose curve; in most records, active means well fitted curve in the direction sought with a large enough effect; inconclusive means small, poorly fitted or top-dose-only effect, or another doubt; inactive means no such curve, though single readings can be large; an effect the other way counts as inactive or inconclusive. Potency means the concentration at half of the fitted maximal effect.
SMILES,ELG1 genotoxic,FLuc modulator,SMN2 splice enh,Rab9 prom act,NPC1 promoter act,KinaseGlo FLuc
Cc1ccc2nc(SC(C)C(=O)N3CCOCC3)[nH]c2c1 (stereo not drawn),?,24µM*,20µM*,3.2µM*,2.5µM*,-2%
COc1ccc(-c2cc3c(=O)n(CC(=O)Nc4ccc(Cl)cc4)ncn3n2)cc1,?,?,·,0%,0%,·
C[C@@H]1OC(Nc2ccc(N=Nc3ccccc3)cc2)[C@H](O)[C@H](O)[C@H]1O (stereo partly drawn),11%,24µM*,·,?,?,·
CCN1CCN(Cc2c(O)ccc3c2O/C(=C\c2ccc(C)cc2)C3=O)CC1,-2%,?,-1%,-2%,-12%,-2%
CC(=O)Nc1cccc(C(=O)Nc2ccccc2C(=O)O)c1,-1%,24µM*,5%,8%,-1%,-1%
CCCCCCC[C@@H](C/C=C/CCC(=O)N(C)C/C(=C/Cl)C/C(=C\C(=O)N1C[C@H](O)CC1=O)OC)OC,-11%,·,·,·,·,·
O=C(NC1CCN(Cc2ccccc2)CC1)c1ccc(-n2c(=O)c(=O)[nH]c3ccccc32)cc1,·,·,·,·,·,1%
Cc1cccc(C2Nc3cccc4cccc(c34)N2)c1,0%,21µM*,·,11%,?,·
Cn1cnnc1SCC(=O)c1ccc2c(c1)CCCC2,?,19µM*,5%,23%,14%,1%
COc1ccccc1NC(=O)COc1ccc(CO)cc1Cl,15µM*,6.7µM*,76%,?,?,-4%
Cc1ccc(Cl)cc1NC(=O)CCCn1c(=O)c2cccn2c2ccccc21,·,12µM*,·,·,·,·
CS(=O)(=O)N1CCN(c2ccc(NC(=O)c3ccc([N+](=O)[O-])o3)cc2)CC1,?,-16%,·,2.2µM*,?,·
O=C(c1cccs1)N1CCC(c2ccccc2)C1 (stereo not drawn),18µM*,21µM*,16µM*,2.8µM*,3.2µM*,-8%
Cc1cccc(Nc2ncc3c(n2)CC(C)CC3=O)c1 (stereo not drawn),4.6µM*,9.5µM*,11µM*,3.5µM*,3.5µM*,-7%
C/C(=N/NC(=O)c1cc(C(C)C)[nH]n1)c1cccs1,?,5.4µM*,11µM*,0.5µM*,0.4µM*,-18%
O=C(COc1ccccc1C(=O)Nc1ccccc1)NCCc1ccccc1,-2%,-2%,6%,5%,-4%,3%
CNc1c([N+](=O)[O-])cnn1-c1cccc(Cl)n1,-1%,0%,-9%,-17%,0%,3%
COc1ccccc1C(=O)C1CCCN(Cc2cccc(OCCO)c2)C1 (stereo not drawn),-3%,1%,·,-6%,0%,·
Cc1csc2c(N3CCN(S(=O)(=O)c4ccc(Cl)cc4)CC3)ncnc12,-1%,1%,·,-6%,-2%,·
CCCC(=O)Nc1cc(C)c(NC(=O)c2ccccn2)cn1,4%,-19%,8%,?,24%,-9%
Cc1ccc(-c2cc(C(=O)NCCCn3ccnc3)c3cc(Br)ccc3n2)o1,2%,15µM*,-6%,-2%,-1%,-1%
COc1ccc(OCCc2nnc(N)s2)cc1,1%,2%,2%,-1%,4%,0%
Cc1nc(SCC(=O)c2cccs2)c2oc3ccccc3c2n1,?,9.5µM*,10µM*,4µM*,?,-4%
O=[N+]([O-])c1ccc(/C=C/c2ccc3cccc([N+](=O)[O-])c3n2)cc1,4%,-3%,-41%,10%,0%,2%
O=C(/C=C/c1ccccc1)OCC(=O)c1c[nH]c2ccccc12,-2%,·,·,·,·,·
SMILES,ELG1 genotoxic,FLuc modulator,SMN2 splice enh,Rab9 prom act,NPC1 promoter act,KinaseGlo FLuc
O=C(O)/C(=C\c1ccc(Br)cc1)NC(=O)c1cccs1,2%,4%,·,1%,-5%,·
COCCNC(=O)c1ccccc1-c1nc(-c2ccccc2OC)no1,2%,?,-28%,0%,?,-14%
Cc1oc2ccc(O)c(CN3CCN(C)CC3)c2c1C(=O)Nc1ccccc1,·,-3%,8%,·,·,·
COc1ccccc1OCc1cc(-c2ccccc2)no1,?,9.5µM*,13µM*,2.5µM*,3.5µM*,-2%
Cc1ccc(C2C(C=Nc3c(C)n(C)n(-c4ccccc4)c3=O)=C(c3ccccc3)Oc3ccccc32)cc1 (stereo not drawn),-7%,0%,0%,-1%,-2%,5%
C/C(=N\Nc1nc(-c2ccccc2O)nc2ccccc12)c1ccccc1,0%,?,·,17%,15%,-7%
Oc1oc(-c2ccccc2)nc1/C=N/c1nccs1,2%,12µM*,?,12%,2%,-4%
Cc1ccc2oc(=O)c(/C=C(\O)C(C)(C)C)nc2c1,0%,-10%,11%,13%,-2%,1%
O=C(Nc1cccc2ccccc12)c1ccc([N+](=O)[O-])o1,-10%,2%,·,-8%,-13%,·
Cc1ccc(OCC(=O)N/N=C/C=C/c2ccco2)cc1,-1%,19µM*,-1%,-5%,-2%,1%
COCC1CCN(Cc2nc(-c3ccc4c(c3)OCO4)no2)C1 (stereo not drawn),?,?,·,2.8µM*,?,1%
NCC(O)C1CCCCCCC1 (stereo not drawn),·,·,-57%,-3%[46.1 µM],4%[46.1 µM],-1%
Cc1ccc(-c2cc(C(=O)NCCCN3CCOCC3)c3ccccc3n2)cc1,15%,?,·,-2%,2%,·
O=C(/C=C/Nc1cccc([N+](=O)[O-])c1)c1cccs1,?,1.7µM*,16µM*,3.2µM*,21%,-11%
CCOc1ccc(-c2nnc(SCc3nnc(-c4ccccc4)o3)n2-c2ccccc2F)cc1,3%,27µM*,-20%,12%,11%,-3%
Cn1c(-c2ccc(F)cc2)cnc1SCC(=O)Nc1ccccc1,-6%,-3%,0%,-13%,-4%,1%
CSCC[C@H](NC(=O)N1CCn2c1nc1ccccc12)C(=O)NCC1CCCO1 (stereo partly drawn),-1%,-1%,·,-4%,-5%,·
Nc1ccc2oc3ncccc3c(=O)c2c1,?,-18%,25%,12%,10%,-3%
S=C(Nc1ccc(Cl)cc1)NC1CCCCC1,-4%,15µM*,·,19%,29%,·
CCOC(=O)CC(NC(=O)CCc1c(C)nc2cc(-c3ccccc3)nn2c1C)c1ccc(C)cc1 (stereo not drawn),·,-20%,-20%,·,·,·
Cc1cc(OC(=O)c2ccccc2Br)cc(=O)n1C,-5%,21µM*,-1%,-2%,3%,-7%
Cc1ccc(CSc2nnc(-c3ccc4c(c3)OCO4)o2)cc1,8%,?,13%,-6%,3%,-6%
COc1ccc(Nc2nc3ccccc3nc2NS(=O)(=O)c2ccc(NC(C)=O)cc2)cc1,10%,15µM*,·,-3%,3%,·

# High-throughput results (PubChem BioAssay)
